Each structure is given as a SMILES string. Results filed as inconclusive are left out. Unmarked numbers belong to inactive results. Activity calls are given as the source filed them. Calls follow the shape of the full dose curve.

Test [1] in a line: Primary qHTS for inhibitors of SARS-S pseudo-typed particle cell entry (AID 1479145). Also: nearly all actives have a fitted effect of over 45% in size. The note with it: SARS-S pseudotyped particle cell entry, luciferase reporter; series mostly up to 57.1 µM.
Test [2] in a line: Primary qHTS for Huh7 cytotoxicity: counterscreen for inhibitors of MERS-S pseudotyped particle cell entry (AID 1479147). The following applies: cell viability read-out; series mostly up to 57.1 µM.
A short description of test [3]: Primary qHTS for inhibitors of MERS-S pseudo-typed particle cell entry (AID 1479149). Also: nearly all actives have a fitted effect of over 60% in size. The following applies: MERS-S pseudotyped particle entry, luciferase; series mostly up to 57.1 µM.
Test [4] in a line: Primary qHTS for Vero E6 cytotoxicity: counterscreen for inhibitors of SARS-S pseudo-typed particle cell entry (AID 1479150). Also: potency is read from the fitted curve at half-maximal effect. The note with it: cell viability; series mostly up to 57.1 µM.

On to `CCOc1cc(N)c(Cl)cc1C(=O)NCC1CN(Cc2ccc(F)cc2)CCO1` (stereo unspecified), for which the Potency result in test [1], in test [2], in test [3] and in test [4] was “inactive” in each case.
As to `COCc1c(C(C)C)nc(C(C)C)c(/C=C/[C@@H](O)C[C@@H](O)CC(=O)O)c1-c1ccc(F)cc1`, the Potency entry in test [1], in test [2] and in test [3] was “inactive” throughout. In addition, the Potency in test [4] was 708 nM (active).
`CCCOc1ccc2nc(NC(=O)OC)[nH]c2c1`: the Potency result in test [1], in test [2], in test [3] and in test [4] was “inactive” throughout.
Take `Cc1ncc(CSSCc2cnc(C)c(O)c2CO)c(CO)c1O`: the Potency entry in test [1], in test [2], in test [3] and in test [4] was “inactive” throughout.
With `CCCCC(=O)O[C@]1(C(=O)CO)CC[C@H]2[C@@H]3CCC4=CC(=O)CC[C@]4(C)[C@H]3[C@@H](O)C[C@@]21C`, the Potency result in test [1], in test [2], in test [3] and in test [4] was “inactive” each time.
For `Cc1cccc(N(C)C(=S)Oc2ccc3c(c2)CCC3)c1`, the Potency result in test [1], in test [2], in test [3] and in test [4] was “inactive” throughout.
With `Cc1ccc(/C=N/n2c(-c3ccccc3)csc2=S)cc1`, the Potency result in test [1], in test [2], in test [3] and in test [4] was “inactive” throughout.
Consider `C[C@@H]1C[C@H]2[C@@H]3CCC4=CC(=O)C=C[C@]4(C)[C@@]3(F)[C@@H](O)C[C@]2(C)[C@@]1(O)C(=O)COC(=O)c1ccncc1`, for which the Potency result in test [1], in test [2], in test [3] and in test [4] was “inactive” in each case.
Take `O=c1[nH]cnc2c1ncn2[C@@H]1O[C@H](CO)[C@@H](O)[C@H]1O`: the Potency result in test [1], in test [2], in test [3] and in test [4] was “inactive” each time.
Take `CCn1cc(C(=O)O)c(=O)c2cc(F)c(N3CCNCC3)nc21`: the Potency result in test [1], in test [2], in test [3] and in test [4] was “inactive” in each case.
As for `CC(=O)N(CC(O)CN(C(C)=O)c1c(I)c(C(=O)NCC(O)CO)c(I)c(C(=O)NCC(O)CO)c1I)c1c(I)c(C(=O)NCC(O)CO)c(I)c(C(=O)NCC(O)CO)c1I` (stereo unspecified), the Potency entry in test [1], in test [2], in test [3] and in test [4] was “inactive” in each case.
On to `NC1=NCC2c3ccccc3Cc3ccccc3N12` (stereo unspecified), for which the Potency entry in test [1], in test [2], in test [3] and in test [4] was “inactive” in each case.
Consider `CC(C)(Oc1ccc(CCNC(=O)c2ccc(Cl)cc2)cc1)C(=O)O`, for which the Potency entry in test [1], in test [2], in test [3] and in test [4] was “inactive” throughout.
For the molecule `COc1ccc(CN(CCN(C)C)c2ccccn2)cc1`, the Potency result in test [1], in test [2], in test [3] and in test [4] was “inactive” throughout.
Take `CC(C)(C)CC(=O)OCC(=O)[C@@]1(O)CC[C@H]2[C@@H]3CCC4=CC(=O)C=C[C@]4(C)[C@H]3[C@@H](O)C[C@@]21C`: the Potency result in test [1], in test [2], in test [3] and in test [4] was “inactive” throughout.
On to `CC(C)(C)C(=O)C(Oc1ccc(Cl)cc1)n1ccnc1` (stereo unspecified), for which the Potency result in test [1], in test [2], in test [3] and in test [4] was “inactive” in each case.
On to `CC[C@H](NC(C)C)[C@H](O)c1ccc(O)c2[nH]c(=O)ccc12`, for which the Potency entry in test [1], in test [2], in test [3] and in test [4] was “inactive” each time.
For `Nc1nc2ncc(CNc3ccc(C(=O)N[C@@H](CCC(=O)O)C(=O)O)cc3)nc2c(=O)[nH]1`, the Potency result in test [1], in test [2], in test [3] and in test [4] was “inactive” throughout.
Consider `C#C[C@]1(O)CC[C@H]2[C@@H]3[C@H](C)CC4=C(CCC(=O)C4)[C@H]3CC[C@@]21C`, for which the Potency entry in test [1], in test [2], in test [3] and in test [4] was “inactive” each time.
For `C[C@H]1C[C@H]2[C@@H]3CCC4=CC(=O)C=C[C@]4(C)[C@H]3C(=O)C[C@]2(C)[C@@]1(O)C(=O)CO`, the Potency entry in test [1], in test [2], in test [3] and in test [4] was “inactive” throughout.
On to `CC(C)c1cc2c(cc1S(=O)(=O)O)[C@@]1(C)CCC[C@@](C)(C(=O)O)[C@@H]1CC2`, for which the Potency entry in test [1], in test [2], in test [3] and in test [4] was “inactive” each time.
Consider `CCCSS/C(CCO)=C(\C)N(C=O)Cc1cnc(C)nc1N`, for which the Potency result in test [1], in test [2], in test [3] and in test [4] was “inactive” throughout.
As to `Cc1ccc(=O)n(-c2ccccc2)c1`, the Potency entry in test [1], in test [2], in test [3] and in test [4] was “inactive” each time.
In the case of `COC(=O)Nc1nc2ccc(Sc3ccccc3)cc2[nH]1`, the Potency entry in test [1], in test [2], in test [3] and in test [4] was “inactive” in each case.
With `CC(O)Cn1cnc2c1c(=O)n(C)c(=O)n2C` (stereo unspecified), the Potency result in test [1], in test [2], in test [3] and in test [4] was “inactive” each time.
For `CNC1CCCN(c2c(F)cc3c(=O)c(C(=O)O)cn(C4CC4)c3c2OC)C1` (stereo unspecified), the Potency entry in test [1], in test [2], in test [3] and in test [4] was “inactive” throughout.
Take `C[N+]1(CC2COC(c3ccccc3)(c3ccccc3)O2)CCCCC1` (stereo unspecified): the Potency entry in test [1], in test [2], in test [3] and in test [4] was “inactive” in each case.
As to `CCOc1ccc2nc(S(N)(=O)=O)sc2c1`, the Potency result in test [1], in test [2], in test [3] and in test [4] was “inactive” in each case.
For `NCCc1cnc[nH]1`, the Potency result in test [1], in test [2], in test [3] and in test [4] was “inactive” throughout.
On to `CC(C(=O)O)c1ccc2c(c1)Cc1cccnc1O2` (stereo unspecified), for which the Potency entry in test [1], in test [2], in test [3] and in test [4] was “inactive” throughout.
As to `CCOC(=O)c1c(N)sc2c1CCN(Cc1ccccc1)C2`, the Potency result in test [1], in test [2], in test [3] and in test [4] was “inactive” throughout.
For `CC1=C(C)C(=O)C(C(CCCCCC(=O)O)c2ccccc2)=C(C)C1=O` (stereo unspecified), the Potency result in test [1], in test [2], in test [3] and in test [4] was “inactive” throughout.
Turning to `CCN[C@H]1C[C@H](C)S(=O)(=O)c2sc(S(N)(=O)=O)cc21`, the Potency result in test [1], in test [2], in test [3] and in test [4] was “inactive” throughout.
As to `CC(=O)OCC(=O)[C@@]1(O)CCC2C3CCC4=CC(=O)CC[C@]4(C)C3[C@@H](O)C[C@@]21C` (stereo partly specified), the Potency entry in test [1], in test [2], in test [3] and in test [4] was “inactive” each time.

These data come from PubChem BioAssay (NCATS).
